The panel holds about 83,000 compounds, 20% with a hit somewhere; the sample as a whole holds those more often.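 Results are percent growth after 48 hours of single-concentration exposure. 100 means growth as in untreated cells, lower positive values show inhibition; negative values down to -100 show cell death.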 Values without a mark were called inactive. Calls of active or inactive are those of the source. How the source made its calls: active means growth percent below 10; inactive means the rest.
Experiments:
Test in all cases: NCI-60 one-dose screen, 48 h (100 = growth as untreated, 0 = no growth, -100 = all killed)
Details in all cases: 10 µM unless noted
NCI-H23 lung = tested on: NCI-H23 lung
NCI-H226 lung = tested on: NCI-H226 lung
NCI-H322M lung = tested on: NCI-H322M lung
HOP-62 NSCLC = tested on: HOP-62 NSCLC
NCI-H460 lung = tested on: NCI-H460 lung
HOP-92 NSCLC = tested on: HOP-92 NSCLC
A549/ATCC NSCLC = tested on: A549/ATCC NSCLC
786-0 renal = tested on: 786-0 renal
COLO 205 colon = tested on: COLO 205 colon
DU-145 prostate = tested on: DU-145 prostate
K-562 leukemia = tested on: K-562 leukemia
MALME-3M melanoma = tested on: MALME-3M melanoma
MDA-MB-231 breast = tested on: MDA-MB-231 breast
RXF 393 renal = tested on: RXF 393 renal
SF-268 CNS = tested on: SF-268 CNS
SF-295 CNS = tested on: SF-295 CNS
SF-539 CNS = tested on: SF-539 CNS
UACC-257 melanoma = tested on: UACC-257 melanoma
M14 melanoma = tested on: M14 melanoma

`CCN1C(=O)N(CC)C2Nn3c(s/c(=C4\C(=O)N(CC(C)C)c5ccccc54)c3=O)=NC21` (stereo unspecified) gave a growth (NCI-H23 lung) of 43%, a growth (NCI-H226 lung) of 84.1% and a growth (NCI-H322M lung) of 64.9%. The growth (HOP-62 NSCLC) was 55.2%, the growth (NCI-H460 lung) was 24.5% and the growth (HOP-92 NSCLC) was 81.2%. For the same molecule, the growth (A549/ATCC NSCLC) was 44.6%, the growth (786-0 renal) was 35.3% and the growth (COLO 205 colon) was 4.64% (active). For the same molecule, the growth (DU-145 prostate) was 34.5%, the growth (K-562 leukemia) was 15.6% and the growth (MALME-3M melanoma) was 70%. For the same molecule, the growth (MDA-MB-231 breast) was 19.6%, the growth (RXF 393 renal) was -3.71% (active) and the growth (SF-268 CNS) was 66.1%. The growth (SF-295 CNS) was 42.4%, the growth (SF-539 CNS) was 7.6% (active) and the growth (UACC-257 melanoma) was 87.5%. For the same molecule, the growth (M14 melanoma) was 18.9%.

`CCc1ccccc1-n1c(N)c(C#N)c(-c2ccc(Cl)cc2)c(C#N)c1=O` was tested, and the growth (NCI-H23 lung) was 107%, the growth (NCI-H226 lung) was 110% and the growth (NCI-H322M lung) was 140%. It also gave a growth (HOP-62 NSCLC) of 101%, a growth (NCI-H460 lung) of 111% and a growth (HOP-92 NSCLC) of 80%. For the same molecule, the growth (A549/ATCC NSCLC) was 117%, the growth (786-0 renal) was 112% and the growth (COLO 205 colon) was 126%. The growth (DU-145 prostate) was 110%, the growth (K-562 leukemia) was 114% and the growth (MALME-3M melanoma) was 173%. For the same molecule, the growth (MDA-MB-231 breast) was 94.8%, the growth (RXF 393 renal) was 113% and the growth (SF-268 CNS) was 104%. The growth (SF-295 CNS) was 99.3%, the growth (SF-539 CNS) was 103% and the growth (UACC-257 melanoma) was 125%. The growth (M14 melanoma) was 104%.

Work on `Cc1c(C(=O)N[C@@H](Cc2ccccc2)C(=O)C(=O)NCc2ccc(F)cc2)[nH]c2ccccc2c1=O` yielded a growth (NCI-H23 lung) of 101%, a growth (NCI-H226 lung) of 89% and a growth (NCI-H322M lung) of 98.8%. It also gave a growth (HOP-62 NSCLC) of 106%, a growth (NCI-H460 lung) of 56.9% and a growth (HOP-92 NSCLC) of 94.4%. For the same molecule, the growth (A549/ATCC NSCLC) was 97.3%, the growth (786-0 renal) was 102% and the growth (COLO 205 colon) was -42.1% (active). The growth (DU-145 prostate) was 105%, the growth (K-562 leukemia) was 84.2% and the growth (MALME-3M melanoma) was 102%. It also gave a growth (MDA-MB-231 breast) of 100%, a growth (RXF 393 renal) of 103% and a growth (SF-268 CNS) of 97.4%. For the same molecule, the growth (SF-295 CNS) was 105%, the growth (SF-539 CNS) was 101% and the growth (UACC-257 melanoma) was 101%. It also gave a growth (M14 melanoma) of 103%.

`COc1cc(Nc2cn[nH]c2-c2ccc(Cl)cc2)cc(OC)c1OC` was tested, and the growth (NCI-H23 lung) was 6.84% (active), the growth (NCI-H226 lung) was 65.2% and the growth (NCI-H322M lung) was 79.7%. It also gave a growth (HOP-62 NSCLC) of 36.7%, a growth (NCI-H460 lung) of 33.2% and a growth (HOP-92 NSCLC) of 50.7%. It also gave a growth (A549/ATCC NSCLC) of 51%, a growth (786-0 renal) of 53.5% and a growth (COLO 205 colon) of 37.6%. It also gave a growth (DU-145 prostate) of 108%, a growth (K-562 leukemia) of 36.4% and a growth (MALME-3M melanoma) of 38.1%. The growth (MDA-MB-231 breast) was 49.4%, the growth (RXF 393 renal) was 51.5% and the growth (SF-268 CNS) was 77%. It also gave a growth (SF-295 CNS) of 66.4%, a growth (SF-539 CNS) of 43.4% and a growth (UACC-257 melanoma) of 71.3%. For the same molecule, the growth (M14 melanoma) was 8.84% (active).

In the case of `CC1Cc2c(ncn3c(-c4ccc(F)cc4)nnc23)N(C)c2ccccc21` (stereo unspecified), the growth (NCI-H23 lung) is reported as 73.4%, the growth (NCI-H226 lung) is reported as 33.2% and the growth (NCI-H322M lung) is reported as 2.19% (active). The growth (HOP-62 NSCLC) was 59.5%, the growth (NCI-H460 lung) was 5% (active) and the growth (HOP-92 NSCLC) was 35.9%. The growth (A549/ATCC NSCLC) was 16.3%, the growth (786-0 renal) was 29.9% and the growth (COLO 205 colon) was 43.6%. It also gave a growth (DU-145 prostate) of 63.8%, a growth (K-562 leukemia) of 70.4% and a growth (MALME-3M melanoma) of 37.4%. It also gave a growth (RXF 393 renal) of 66.4%, a growth (SF-268 CNS) of 56.6% and a growth (SF-295 CNS) of 74.1%. It also gave a growth (SF-539 CNS) of 74.9%, a growth (UACC-257 melanoma) of 69.7% and a growth (M14 melanoma) of 59.4%.

`Cc1ccc2c(-c3cc(-c4ccccc4)nc(N)c3C#N)cc(=O)oc2c1` gave a growth (NCI-H23 lung) of 102%, a growth (NCI-H226 lung) of 95.9% and a growth (NCI-H322M lung) of 96.6%. The growth (HOP-62 NSCLC) was 88.3%, the growth (NCI-H460 lung) was 101% and the growth (HOP-92 NSCLC) was 92.3%. The growth (A549/ATCC NSCLC) was 92%, the growth (786-0 renal) was 92.2% and the growth (COLO 205 colon) was 108%. The growth (DU-145 prostate) was 107%, the growth (K-562 leukemia) was 108% and the growth (MALME-3M melanoma) was 94.8%. The growth (MDA-MB-231 breast) was 101%, the growth (RXF 393 renal) was 110% and the growth (SF-268 CNS) was 99.1%. For the same molecule, the growth (SF-295 CNS) was 109%, the growth (SF-539 CNS) was 94.7% and the growth (UACC-257 melanoma) was 101%. The growth (M14 melanoma) was 108%.

For `O=c1c2cc(C(F)(F)F)ccc2sc2c(NCCCNCCO)nc3ccccc3c12`, the growth (NCI-H23 lung) was 45%, the growth (NCI-H226 lung) was 75.7% and the growth (NCI-H322M lung) was 58.5%. The growth (HOP-62 NSCLC) was 40.7%, the growth (NCI-H460 lung) was -82.3% (active) and the growth (HOP-92 NSCLC) was 27.9%. For the same molecule, the growth (A549/ATCC NSCLC) was -29.6% (active), the growth (786-0 renal) was 43% and the growth (COLO 205 colon) was -53.2% (active). The growth (DU-145 prostate) was -71.6% (active), the growth (K-562 leukemia) was -47.1% (active) and the growth (MALME-3M melanoma) was 75.2%. For the same molecule, the growth (MDA-MB-231 breast) was -58.7% (active), the growth (RXF 393 renal) was 42.6% and the growth (SF-268 CNS) was 36.6%. For the same molecule, the growth (SF-295 CNS) was 42.7%, the growth (SF-539 CNS) was -79.1% (active) and the growth (UACC-257 melanoma) was 92%. For the same molecule, the growth (M14 melanoma) was -38.9% (active).

In the case of `CCN(CC)c1ccc(C2=NN(C(C)=O)C(c3cc(OC)c(OC)c(OC)c3)C2)cc1` (stereo unspecified), the growth (NCI-H23 lung) is reported as 23.5%, the growth (NCI-H226 lung) is reported as 9.31% (active) and the growth (NCI-H322M lung) is reported as -3.75% (active). It also gave a growth (HOP-62 NSCLC) of 40.7%, a growth (NCI-H460 lung) of 13.4% and a growth (HOP-92 NSCLC) of 20.6%. The growth (A549/ATCC NSCLC) was 17.1%, the growth (786-0 renal) was 24% and the growth (COLO 205 colon) was -4.4% (active). The growth (DU-145 prostate) was -39.4% (active), the growth (K-562 leukemia) was -4.46% (active) and the growth (MALME-3M melanoma) was 21.7%. The growth (MDA-MB-231 breast) was 3.7% (active), the growth (RXF 393 renal) was -44% (active) and the growth (SF-268 CNS) was 18.8%. The growth (SF-295 CNS) was 7.69% (active), the growth (SF-539 CNS) was 2.39% (active) and the growth (UACC-257 melanoma) was 55.9%. The growth (M14 melanoma) was -28.8% (active).

From PubChem BioAssay (NCI)
